Results from the supplement of paper PMC12340641.
Over roughly 1,000 compounds, “relative growth in counter assay (no AraC = 100%, AraC + DMSO = 0%)” has its median near -1.1; the highest 2% begin near 20. The full list was thinned out, with the highest values kept by preference.

These compounds were tested on HEK293FT dCK*-only (assay: relative growth in counter assay (no AraC = 100%, AraC + DMSO = 0%); higher = more growth rescue independent of IKZF1). Conditions: compound concentration: 5 uM; AraC concentration: 0.3 uM; overnight pretreatment + 4 days AraC.
Description: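 Growth recovery screen of the molecular-glue-like (Specs) library. HEK293FT cells expressing a dCK*-IKZF1 fusion (primary) or dCK* alone (counter) were pretreated overnight with compound at 5 uM, then given 0.3 uM AraC for 4 days. Hoechst nuclei were counted by imaging. Primary: normalised to pomalidomide (100%) and DMSO (0%), mean of 2 replicates. Counter: normalised to no-AraC (100%) and AraC+DMSO (0%), single replicate.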

Structure (SMILES)	relative growth in counter assay [%]
Cn1nccc1/C=C/C(=O)N1CCCC(c2csc(Nc3ccccn3)n2)C1 (stereo not drawn)	29
Cc1cnc(Nc2cccc(C3CN(C(=O)COc4cccc(F)c4)CCO3)n2)s1 (stereo not drawn)	-7.34
CC(=O)Oc1cccc(N2C(=O)c3ccc(Oc4ccc(N)cc4)cc3C2=O)c1	-2.02
Cc1cc(C)nc(NS(=O)(=O)c2ccc(NC(=O)CSc3nccn3C)cc2)n1	2.1
Cc1cnc(Nc2cccc(C3CCN(CC(=O)Nc4c(F)cccc4F)CC3)n2)s1	-16.6
Cc1ccc(Oc2ccc3c(c2)C(=O)N(c2ccc(C(N)=O)cc2)C3=O)cc1C	3.9
Cc1cccc(Nc2nc(-c3sc(NC(=O)c4ccccc4)nc3C)cs2)n1	60.5
Cc1cc(C)nc(NS(=O)(=O)c2ccc(NC(=O)CSc3nc(C)cc(C)n3)cc2)n1	-6.83
Cc1ccnc(NS(=O)(=O)c2ccc(NC(=O)Cc3c(F)cccc3Cl)cc2)n1	10
O=C(/C=C/c1ccccc1)N1CCCC1c1csc(Nc2ccccn2)n1 (stereo not drawn)	-3.28
Cc1cnc(NC(=O)CN2CCC(c3cccc(Nc4ncc(C)s4)n3)CC2)s1	-16.5
Cc1cnc(Nc2cccc(C3CCN(C(=O)C4C5C=CC(C5)C4C(=O)NCCO)CC3)n2)s1 (stereo not drawn)	-24.7
CC(C)CC(=O)N1CCCC1c1csc(Nc2ccccn2)n1 (stereo not drawn)	-4
O=C(O)CCCCCNc1cccc2c1C(=O)N(C1CCC(=O)NC1=O)C2=O (stereo not drawn)	1.33
Cc1cnc(NC(=O)CN2CCC(c3cccc(Nc4nc(C)c(C)s4)n3)CC2)s1	24.2
CCN1CC(C(=O)N2CCC(c3cccc(Nc4ncc(C)s4)n3)CC2)CC1=O (stereo not drawn)	-1.29
CC(=O)N1CCC(Cc2cccc(Nc3nc(C)cs3)n2)CC1	24.3
COc1cc(NS(=O)(=O)c2ccc(NCc3ccccc3O)cc2)nc(OC)n1	-0.72
COc1ccc2[nH]c3nc(SCC(=O)Nc4cccc(F)c4)nnc3c2c1	-13.9
CCCCc1cnc(Nc2cccc(C3CCN(C(=O)C(C)(C)NC(=O)COC)CC3)n2)s1	-10.6
O=C1CCCN1CCOCC(=O)N1CCOC(c2cccc(Nc3nccs3)n2)C1 (stereo not drawn)	-1.14
Cc1ccc(OCC(=O)Nc2ccc(S(=O)(=O)Nc3ncccn3)cc2)cc1C	2.12
O=C(Nc1ccc(S(=O)(=O)Nc2ncccn2)cc1)Oc1ccccc1	-1.98
COCC(C)NC(=O)CN1CCC(c2cccc(Nc3nc(C)c(C)s3)n2)CC1 (stereo not drawn)	25.6
CC(=O)Nc1ccc(-c2csc(Nc3ccccn3)n2)cc1	15.7

Structure (SMILES)	relative growth in counter assay [%]
CC(=O)N1CCC(Cc2cccc(Nc3nccs3)n2)CC1	-8.99
Cc1ccnc(NS(=O)(=O)c2ccc(NC(=O)c3ccco3)cc2)n1	3.62
O=C(C1CCCCC1)N1CCOC(c2cccc(Nc3ncc(Cc4ccc(F)cc4)s3)n2)C1 (stereo not drawn)	-1.26
COc1ccc(C(=O)Nc2ccc(S(=O)(=O)Nc3ncccn3)cc2)cc1OC	-2.72
COc1ccc(C(=O)Nc2ccc(S(=O)(=O)Nc3ccccn3)cc2)cc1OC	2.76
CCCc1cnc(Nc2cccc(C3CCN(C(=O)C4CCCCN4CCCO)CC3)n2)s1 (stereo not drawn)	-21.2
Cc1csc(Nc2cccc(C3CN(C(=O)CCc4nc(C)no4)CCO3)n2)n1 (stereo not drawn)	4.72
CCC(Oc1ccccc1)C(=O)Nc1ccc(S(=O)(=O)Nc2nc(C)cc(C)n2)cc1 (stereo not drawn)	-3.58
CCCCc1cnc(Nc2cccc(C3CCN(C(=O)C4(C)CCCN4C(=O)OC(C)(C)C)CC3)n2)s1 (stereo not drawn)	5.27
Cn1nccc1/C=C/C(=O)N1CCCC(c2cc3ccccc3c(Nc3nccs3)n2)C1 (stereo not drawn)	-13.3
Cc1cnc(Nc2cccc(C3CN(C(=O)C45CC6CC(CC(C6)C4)C5)CCO3)n2)s1 (stereo not drawn)	-1.75
Cc1cnc(Nc2cccc(C3CN(C(=O)C4CCCC(C)C4)CCO3)n2)s1 (stereo not drawn)	-12.6
Cc1csc(Nc2cccc(CC3CCN(CC(=O)N(C)C)CC3)n2)n1	7.9
CC(=O)N1CCCC1c1csc(Nc2ccccn2)n1 (stereo not drawn)	6.68
O=[N+]([O-])c1ccc(S(=O)(=O)Nc2ccccn2)cc1	-0.83
CN(CC(=O)N1CCOC(c2cccc(Nc3nccs3)n2)C1)Cc1ccccc1F (stereo not drawn)	0.79
CCCc1cnc(Nc2cccc(C3CCN(C(=O)C4CCCCN4CCO)CC3)n2)s1 (stereo not drawn)	-7.08
O=C(/C=C/c1ccccc1)N1CCCC(c2csc(Nc3ccccn3)n2)C1 (stereo not drawn)	34.8
Cc1cnc(Nc2cccc(C3CN(C(=O)C4CC4c4ccc(Cl)cc4)CCO3)n2)s1 (stereo not drawn)	28.7
COc1ccc(C(=O)Nc2ccc(S(=O)(=O)Nc3cc(C)nc(C)n3)cc2)cc1	-14
O=C(Nc1ccc(S(=O)(=O)Nc2ncccn2)cc1)c1ccccc1Br	-0.83
Cc1ccnc(Nc2nc(-c3sc(NC(=O)c4ccccc4)nc3C)cs2)c1	68.2
O=S(=O)(Cc1ccccc1)Nc1ccc(S(=O)(=O)Nc2ncccn2)cc1	5.8
COCC(=O)N1CCC(c2cccc(Nc3nc(C)cs3)n2)CC1	14
CC(Oc1ccccc1)C(=O)Nc1ccc(S(=O)(=O)Nc2ncccn2)cc1 (stereo not drawn)	0.06

Structure (SMILES)	relative growth in counter assay [%]
NCC(=O)N1CCC(c2cccc(Nc3ncc(Cl)s3)n2)CC1	-23.9
O=C(C1CNCCO1)N1CCC(c2cccc(Nc3ncc(-c4ccccc4)s3)n2)CC1 (stereo not drawn)	1.14
COc1ccc(N2CC(C(=O)Nc3ccc(S(=O)(=O)Nc4nc(C)cc(C)n4)cc3)CC2=O)cc1 (stereo not drawn)	7.32
Cc1ccc(C(C)(C)C(=O)N2CCCC2c2cccc(Nc3ncc(C)s3)n2)cc1 (stereo not drawn)	-21
Cc1csc(Nc2cccc(C3CN(C(=O)CCCc4ccc(F)cc4)CCO3)n2)n1 (stereo not drawn)	36.2
Cc1cc(C)nc(NS(=O)(=O)c2ccc(NC(=O)C(C)C)cc2)n1	2.66
Cc1csc(Nc2cccc(C3CCCN3C(=O)c3ccc4[nH]c(C(C)C)nc4c3)n2)n1 (stereo not drawn)	30.5
O=C(CN1C(=O)c2ccccc2C1=O)Nc1ccc(S(=O)(=O)Nc2ncccn2)cc1	-1.34
CC(=O)Nc1ccc(-c2csc(Nc3ccc(Cl)cn3)n2)cc1	-4.91
CC(=O)Nc1ccc(-c2csc(Nc3cccc(C)n3)n2)cc1	5.34
Cc1cnc(Nc2cccc(C3CCN(CC(=O)N4CCC(C)CC4)CC3)n2)s1	-9.8
CCCc1cnc(Nc2cccc(C3CCN(C(=O)[C@@H]4CCCCN4)CC3)n2)s1	-21.3
COc1ccc(N2C(=O)c3ccc(Oc4ccccc4)cc3C2=O)cc1	-22.4
O=C(CS(=O)(=O)c1ccccc1)Nc1ccc(S(=O)(=O)Nc2ncccn2)cc1	8.67
Cc1ccnc(NS(=O)(=O)c2ccc(NC(=O)c3ccc(-c4ccccc4)cc3)cc2)n1	0.76
Cc1cccc(OCC(=O)Nc2ccc(S(=O)(=O)Nc3nc(C)cc(C)n3)cc2)c1	-12
CC(=O)Nc1cccc(-c2csc(Nc3cccc(C)n3)n2)c1	5.94
Cc1cc(NS(=O)(=O)c2ccc(NC(=O)c3cc4ccccc4o3)cc2)nc(C)n1	-3.17
CC(=O)Nc1ccc(S(=O)(=O)Nc2nc(C)cc(C)n2)cc1	-0.14
Cc1cc(NS(=O)(=O)c2ccc(NC(=O)C3COc4ccccc4O3)cc2)nc(C)n1 (stereo not drawn)	-10.4
CC(=O)Nc1ccc(S(=O)(=O)Nc2ncccn2)cc1	-1.98
O=C(C1CCCCC1)N1CCOC(c2cccc(Nc3nccs3)n2)C1 (stereo not drawn)	-5.66
O=C1CCCC/C1=C/Nc1ccc(S(=O)(=O)Nc2cnc3ccccc3n2)cc1	-1.17
O=C1CCC(N2C(=O)c3cccc(N4CCC(C(=O)O)CC4)c3C2=O)C(=O)N1 (stereo not drawn)	3.86
CC(=O)N1CCCC1c1cccc(Nc2nc(C)cs2)n1 (stereo not drawn)	-5.77

Structure (SMILES)	relative growth in counter assay [%]
COc1ccc(CCC(=O)N2CCOC(c3cccc(Nc4nc(C)cs4)n3)C2)cc1 (stereo not drawn)	19.5
Cc1nc(Nc2cccc(C3CCN(C(=O)c4n[nH]c5c4CCCC5)CC3)n2)sc1C	14
O=C(/C=C/c1ccco1)N1CCCC(c2csc(Nc3ccccn3)n2)C1 (stereo not drawn)	11.1
Cc1ccc(OCC(=O)Nc2ccc(S(=O)(=O)Nc3cc(C)nc(C)n3)cc2)c(C)c1	-2.7
Cc1ccccc1N1C(=O)c2ccc(Oc3ccc(N)cc3)cc2C1=O	12.7
COc1ccc(Br)cc1/C=N/NS(=O)(=O)c1ccccc1	-21.2
CC(C)(N)C(=O)N1CCC(c2cccc(Nc3ncc(CC(F)(F)F)s3)n2)CC1	-21.1
Cc1csc(Nc2cccc(C3CCCN3CC(N)=O)n2)n1 (stereo not drawn)	16.8
COCC(C)NC(=O)CN1CCC(c2cccc(Nc3nccs3)n2)CC1 (stereo not drawn)	-1.53
Cc1ccc(S(=O)(=O)Nc2ccc(S(=O)(=O)Nc3nccc(C)n3)cc2)cc1	-5.66
Cc1cnc(Nc2cccc(CC3CCN(C(=O)C4CCCCC4)CC3)n2)s1	-6.51
CC(C)c1ccc(OCC(=O)Nc2ccc(S(=O)(=O)Nc3ccccn3)cc2)cc1	4.55
COc1cc(NS(=O)(=O)c2ccc(NC(=O)c3ccc([N+](=O)[O-])cc3)cc2)nc(OC)n1	4.43
Cc1ccc2[nH]nc(C(=O)N3CCCC3c3cccc(Nc4nc(C)cs4)n3)c2c1 (stereo not drawn)	2.1
COc1cccc(CC(=O)N2CCC(c3cccc(Nc4nc(C)c(C)s4)n3)CC2)c1	2.52
COc1cc(NS(=O)(=O)c2ccc(Nc3nc(-c4c(C)nc5ncccn45)cs3)cc2)nc(OC)n1	2.39
CCCC(=O)Nc1ccc(S(=O)(=O)Nc2nc(C)cc(C)n2)cc1	-9.14
CCCc1cnc(Nc2cccc(C3CCN(C(=O)[C@@H](N)C(C)O)CC3)n2)s1 (stereo partly drawn)	-24.9
CCCc1cnc(Nc2cccc(C3CCN(C(=O)C4CCCCN4CC(=O)O)CC3)n2)s1 (stereo not drawn)	-19.3
CNC(=O)C(c1cccc(Nc2ncc(C)s2)n1)C1CCN(C(=O)[C@H](CC(C)C)NC(=O)OC(C)(C)C)CC1 (stereo partly drawn)	8.97
Cc1cc(NS(=O)(=O)c2ccc(NC(=O)COc3ccc(C(C)C)cc3)cc2)nc(C)n1	-0.57
Cc1cc(C)nc(NS(=O)(=O)c2ccc(Nc3nc(-c4ccc(Cl)cc4)cs3)cc2)n1	-7.62
O=C(CO)N1CCC(c2cccc(Nc3ncc(-c4ccccc4)s3)n2)CC1	-21.4
